The list is not random: actives were taken first. Their share in the collection is about 9.9%.
KB-3-1 tox – qHTS assay for MDR1-selective chemotherapeutics: Primary screen using the parental adenocarcinoma cell KB-3-1; KB-3-1 viability, CellTiter-Glo ATP luminescence, 72 h; AID 1347075, 2019; 400,000 compounds, 1.4% hits; Potency, µM (highest dose often 46.1 µM), hits mostly cytotoxic; further: potency means the concentration at half of the fitted maximal effect; on the % scale 0 is the no-effect control and ±100 the full control effect; nearly all actives have a fitted effect of over 60% in size
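Here the drug-naive KB-3-1 line serves as comparator for MDR sub-line selectivity; cells received compound titrations, 72 h at 37 °C, then CellTiter-Glo readout.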
SW480 rereplic – A quantitative high throughput screen for small molecules that induce DNA re-replication in SW480 colon adenocarcinoma cells; SW480 DNA re-replication, Hoechst DNA content imaging, 48 h; Potency, µM (doses to about 46.1 µM), for the others: top-dose re-replication activation, hits mostly activators; 340,000 compounds, 1.8% hits; AID 624297, 2012; further: potency means the concentration at half of the fitted maximal effect; % of control where 0% means no effect; nearly all actives have a fitted effect of over 55% in size
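Image-based DNA-content assay: after two days of treatment, nuclei were labelled with the DNA dye Hoechst and imaged, and hits were compounds raising the count of nuclei showing high fluorescence intensity.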
IL1B secr inh – qHTS for Inhibitors of Inflammasome Signaling: IL-1-beta AlphaLISA Primary Screen; THP-1 LPS/ATP IL-1B secretion, AlphaLISA, 16 h; hits give low values; activity change, % at 57.5 µM; 360,000 compounds, 4.7% hits; AID 743279, 2014; in the data active means activity change below about -50%; inconclusive means mostly about -30% to -49%; further: on the % scale 0 is the no-effect control and ±100 the full control effect
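THP-1 cells pretreated 1 hr with compounds (up to 57.5 uM final), then stimulated with LPS (250 ng/mL final) plus ATP (1.25 mM final); secreted IL-1B measured by AlphaLISA after 16 hr, decreased signal indicating inhibition.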
MCF10A rerep – A quantitative high throughput screen for small molecules that induce DNA re-replication in MCF 10a normal breast cells; MCF 10A DNA re-replication, Hoechst nuclear intensity, 48 h; Potency, µM (series often up to 46.1 µM), inactives show at the top dose activity, positive = re-replication, most hits filed as activators; 350,000 compounds, 2.9% hits; AID 624296, 2012; further: potency means the concentration at half of the fitted maximal effect; % of control where 0% means no effect; nearly all actives have a fitted effect of over 50% in size
KB-V1 cytotox – qHTS assay for MDR1-selective chemotherapeutics: Primary screen using the drug-selected MDR subline cells KB-V1; Potency, µM (series often up to 46.1 µM), hits mostly cytotoxic; KB-V1 MDR cells viability, CellTiter-Glo, 72 h; 400,000 compounds, 3.4% hits; further: potency means the concentration at half of the fitted maximal effect; on the % scale 0 is the no-effect control and ±100 the full control effect; nearly all actives have a fitted effect of over 60% in size
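Cytotoxicity via CellTiter-Glo luminescence after 72 h compound exposure at 37 degrees C. Cells: drug-selected KB-V1 line, DMEM phenol-red free plus 10% FBS. Compounds tested at multiple concentrations; normalized data fitted to concentration-effect curves.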
* hit, by the source's call; i = inactive; ? = inconclusive; . = no result given; ! = not active in a repeat; [ ] = remark or other dose. Unless noted, the call rests on the fitted dose curve; in most records, active means well fitted curve in the direction sought with a large enough effect; inconclusive means small, poorly fitted or top-dose-only effect, or another doubt; inactive means no such curve, though single readings can be large; an effect the other way counts as inactive or inconclusive.

SMILES	KB-3-1 tox	SW480 rereplic	IL1B secr inh	MCF10A rerep	KB-V1 cytotox
CSCCC(NS(=O)(=O)c1ccccc1F)C(=O)Nc1ccncc1 (stereo not drawn)	i	-25%	11	0%	i
Cc1sc2ncnc(N3CCC(C(=O)NNC(=O)COc4ccccc4Cl)CC3)c2c1C	i	4%	-24	4.1µM*	?
Cc1nc(-c2ccccc2)nc2[nH]c(=O)n(-c3ccccc3)c(=O)c12	?	-16%	4	-4%	21µM*
CCC(CO)NC(=O)C(=O)Nc1c2c(nn1-c1ccc(F)cc1)CSC2 (stereo not drawn)	i	.	.	.	i
Cn1ccc2c(-c3ccc4[nH]ccc4c3)cc3c(c21)C1CCC3O1 (stereo not drawn)	i	.	-1	.	i
O=C(c1ccc2c(c1)OCO2)C1CCCN(Cc2cccn2-c2cccnc2)C1 (stereo not drawn)	i	-2%	?	5%	?
C=CCN(C(=O)CCC(=O)Nc1cc(C)on1)C(C(=O)NC(C)(C)C)c1ccc(OC)cc1 (stereo not drawn)	i	?	39	8%	i
COc1ccc(N2CCN(C(=O)c3ccc(Oc4ccc(C(F)(F)F)cn4)cc3)CC2)cc1	?	1%	-3	5%	?
CCOC(=O)c1c(C)c(C(=O)NCc2ccco2)c(C)n1Cc1ccccc1	i	0%	-14	0%	4.1µM*
COC(=O)c1sccc1NC(=O)c1ccc(C)o1	i	-4%	17	-5%	i
CC(=O)c1ccccc1NS(=O)(=O)c1cc2c(cc1C)NC(=O)CO2	i	.	.	.	i
COC(=O)C(Cc1c[nH]c2ccccc12)NC(=O)c1cc(-c2ccc(OC)c(OC)c2)oc1C (stereo not drawn)	i	17%	-64*	?	i
COc1ccc(Cc2nnc(N/N=C/c3ccc(O)cc3)[nH]c2=O)cc1OC	0.58µM*	?	-130*	8.2µM*	?
O=C(c1cccs1)N1CCC(c2nc(-c3ccc(S(=O)(=O)N4CCOCC4)cc3)no2)CC1	16µM*	-5%	-7	17%	5.8µM*
COC(=O)c1ccc(NC(=O)Cn2ccn3nc(-c4ccc(OC)cc4)cc3c2=O)cc1	i	.	.	.	i
O=C(Nc1nnc(C2CCCCC2)s1)C1CCN(C(=O)c2ccco2)CC1	?	.	.	.	i
NCCNC[C@@H]1COC2(CCCCCCCCCCC2)O1	i	?	-68*	?	?
CC(C)=CCC[C@H](C)C[C@@H]1Cc2[nH]c(=S)[nH]c(=O)c2[C@@H](c2ccc(F)cc2)O1	?	.	86	.	i
c1ccc2c(CCNc3ncnc4nc[nH]c34)cccc2c1	18µM*	15%	104	?	i
Cc1ccc(C2CC(=O)N(Cc3ccccc3F)c3c2c(C)nn3-c2nc(C)cc(C)n2)cc1 (stereo not drawn)	i	.	.	.	i
CCN(CC)c1ccc(NC(=O)c2cnc3ccccn3c2=O)c(C)c1	i	3%	-16	?	3.7µM*
Cc1cc(C)c2nc(NCCCNC(=S)NCCCN(C)C)c(C#N)cc2c1	?	12µM*	-21	18µM*	i
COCCn1c(SCC(=O)Nc2ccccc2)nnc1-c1ccoc1C	i	-24%	-15	-3%	i
CS(=O)(=O)c1nc(S(=O)(=O)c2ccc(Cl)cc2)c(N2CCOCC2)s1	?	-19%	-76*	2%	i
CCOc1ccc(CCNC(=O)NCc2noc3ccc(C)cc23)cc1	i	.	.	.	i
SMILES	KB-3-1 tox	SW480 rereplic	IL1B secr inh	MCF10A rerep	KB-V1 cytotox
O=C(COc1ccccc1/C=C1\SC(=S)NC1=O)Nc1ccc(F)cc1	i	?	-16	1.5µM*	i
CCOc1ccc(Cl)cc1C1=CC(=O)C[C@H](c2ccc(OC)cc2)C1	?	3.7µM*	74	?	4.6µM*
O=C(Nc1ncccn1)c1ccc([N+](=O)[O-])o1	?	?	-90*	9.2µM*	i
CCCCn1c(-c2ccc(F)c(F)c2)nc2cc3[nH]c(=O)c(C(C)C)nc3cc21	i	0%	-19	23µM*	i
CN(C)CC(C)(C)CNC(=S)Nc1ccc(S(=O)(=O)N2CCOCC2)cc1	i	26µM*	0	7%	?
CC(C)COc1ccc(C(=O)CCN2CCCCC2)cc1	15µM*	?	0	12µM*	i
COc1ccc(Cn2c(=S)[nH]c3cc(OC)c(OC)cc3c2=O)cc1	?	0%	-16	?	i
Cc1ccc(C(=O)NC(=S)Nc2ccc(CN3CCCCC3)cc2)c(C)c1	i	?	-53*	5%	i
CC1c2cc3c(cc2CCN1C(=O)c1cccc(F)c1)OCCCO3 (stereo not drawn)	?	13%	-14	?	?
O=C(CN1C(=O)NC2(CCCCCC2)C1=O)NCc1ccccc1	i	-13%	9	5%	i
CCOC(=O)c1c(C)n(CC(O)CN(C)C)c2cc(Br)c(OC)cc12 (stereo not drawn)	i	?	-79*	10%	i
COc1ccc(CN2CCN(Cc3cccc(Oc4ccccc4)c3)CC2)c(OC)c1OC	?	9%	-89*	23%	i
N=c1oc2cc(O)ccc2cc1C(=O)Nc1nc2ccccc2s1	i	2.9µM*	30	8.2µM*	i
COc1ccc(CNC(=O)Cc2nn(C)c(=O)c3ccccc23)cc1	?	-5%	2	18%	i
Oc1ccc(C=Nc2ccc(N3CCOCC3)cc2)c(O)c1	i	?	3	?	?
COc1ccc(Nc2nc(N3CCN(S(C)(=O)=O)CC3)nc3ccccc23)c(OC)c1	i	11%[1.84 µM]	16	-9%	i
O=C1CC2(CCCCC2)CC(=O)N1CCc1ccccc1	i	1%	-14	12%	i
COc1ccc(C(=O)N/N=C/c2sc3ccccc3c2O)cc1	7.3µM*	5.2µM*	9	?	?
COc1ccc(OC)c(NC(=O)c2c(N3CCCC3=O)c3cc(OC)ccc3n2C)c1	i	.	.	.	i
CCOc1ccc(NC(=O)C(c2ccccn2)N(C(=O)CCl)c2ccc(OC)cc2)cc1 (stereo not drawn)	i	?	0	0%	?
NC(=O)C(=O)N/N=C/c1c2ccccc2cc2ccccc12	i	?	108	23µM*	i

Screening data from PubChem BioAssay.
